# Hit rate of the full screen: of about 330,000 compounds, about 520 (0.16%) were called active. The sample as a whole holds a higher share of actives than the screen did. A number with no mark means an inactive call.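 The calls were made as follows: active = inhibition of at least 50% in every replicate; inconclusive = best replicate reaches 50% inhibition but some replicates fall short; inactive = the rest.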
# Molecular target: Histone acetyltransferase RTT109 (Candida albicans (strain SC5314 / ATCC MYA-2876)) (UniProt Q5AAJ8)
# Experiment: inhibitors of C. albicans Rtt109/Vps75 HAT, primary screen, biochemical, ThioGlo CoA-SH fluorescence, plate reader (AID 540336)
# Settings: purified Rtt109/Vps75, ThioGlo CoA-SH fluorescence, 4 h; at 34.9 µM; hits give high values
# Histone acetyltransferase RTT109 (Candida albicans (strain SC5314 / ATCC MYA-2876)), sequence (Q5AAJ8 whole entry, looked up): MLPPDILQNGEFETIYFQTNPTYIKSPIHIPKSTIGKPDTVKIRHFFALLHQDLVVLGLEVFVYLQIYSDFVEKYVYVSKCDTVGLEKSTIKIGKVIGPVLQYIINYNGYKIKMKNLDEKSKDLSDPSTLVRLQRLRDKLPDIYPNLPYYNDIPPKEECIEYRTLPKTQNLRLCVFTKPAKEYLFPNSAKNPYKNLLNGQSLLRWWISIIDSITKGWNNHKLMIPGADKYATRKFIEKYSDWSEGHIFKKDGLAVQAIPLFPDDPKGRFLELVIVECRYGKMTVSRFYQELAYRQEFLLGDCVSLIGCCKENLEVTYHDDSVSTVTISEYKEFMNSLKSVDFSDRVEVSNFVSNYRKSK
row,Compound,inhibition
1,COC(=O)c1c(NC(=O)C2CC(C)=C(C)CC2C(=O)O)sc2c1CCCCC2 (configuration not stated),56.5% (active)
2,Cc1cccc(-n2c(SCC(N)=O)nc3c(c2=O)C2(CCCCC2)Cc2ccccc2-3)c1,53.5% (active)
3,CC(=O)OC1CCC2C3CCC4=C(CC(F)C(=O)C4)C3CCC12C (configuration not stated),-7.91%
4,Cn1cc(C2OC(=O)c3ccccc32)c2ccccc21 (configuration not stated),0.802%
5,CN(C)CCNC(=O)c1ccc(Cl)c2cc3ccccc3nc12,0.27%
6,CC(=O)Nc1c2c(nn1-c1cccc(C)c1)CSC2,-4.46%
7,O=[N+]([O-])c1ccc(NS(=O)(=O)c2ccccc2)c(Cl)c1,-7.39%
8,C=CCCC(=O)N1C[C@H]2CON(C)[C@H]2C[C@H]1c1cccc(Nc2ccccc2)c1,7.97%
9,CC(C)c1cc(CN2CCOCC2)cc(C(C)C)c1O,-6.21%
10,O=C1CC(C(=O)O)NC(=S)N1 (configuration not stated),-12.1%
11,FC(F)(F)c1ccc(-c2cccc3c2C2CC3CCN2Cc2ccccc2)cc1 (configuration not stated),-0.156%
12,O=C(O)C(=Cc1ccccc1[N+](=O)[O-])c1ccccc1,-1.92%
13,Cc1cccc(NC(=S)N2CCC(C(=O)c3ccc(F)cc3)CC2)c1,-3.47%
14,CCCCN(C(=O)CSCc1ccc(C)cc1)c1c(N)n(Cc2ccccc2)c(=O)[nH]c1=O,-4.15%
15,COc1ccc(C(=O)N(C)Cc2ccc(OC)c(OC)c2OC)cc1S(=O)(=O)N1CCOCC1,1.9%
16,O=C(c1cccnc1)N(Cc1ccccc1)C(=O)c1cccnc1,7.15%

row,Compound,inhibition
1,COc1ccccc1NC(=O)/C=C/C(N)=O,121% (active)
2,COc1cccc2sc(N(CCCN(C)C)C(=O)C(c3ccccc3)c3ccccc3)nc12,-2%
3,O=C(NC(Cc1ccccc1)C(=O)N1CCCC(C(F)(F)F)C1)c1ccccc1 (configuration not stated),8.65%
4,O=C(NCCCN1CCN(c2ccccc2F)CC1)C1CCC(=O)N1C1CCCCC1 (configuration not stated),58.1% (active)
5,Cc1ccc(C(=O)O)c(NC=O)c1OCc1ccccc1,2.64%
6,Cc1ccc(S(=O)(=O)n2oc(=O)c(C3CCCCC3)c2N)cc1,0.705%
7,Cc1ccc(C(=O)CSc2ccccc2C(=O)O)cc1,-2.24%
8,COc1cc(OC)c(C(=O)NNC(=O)c2ccc(NS(=O)(=O)c3cccs3)cc2)cc1OC,-0.841%
9,CN(C(=O)CN1C(=O)/C(=C/c2ccc(Cl)cc2)SC1=S)C1CCS(=O)(=O)C1 (configuration not stated),-24.5%
10,CC(=O)Nc1ccc(NC(=O)COc2ccccc2C(=O)Nc2cccc(Cl)c2Cl)cc1,-5.99%
11,Cc1ccc2[nH]c(=O)c(CN(CCCN(C)C)C(=O)Nc3cccc(Cl)c3)cc2c1,6.58%
12,O=C(OC12CC3CC(CC(C3)C1)C2)c1ccc(NCc2cc(O)ccc2O)cc1,-1.56%
13,COCCN(C(=O)C(C)N1C(=O)c2ccccc2C1=O)c1c(N)n(CC(C)C)c(=O)[nH]c1=O (configuration not stated),-5.79%
14,Cc1c(CCO)sc[n+]1CC(=O)OC12CC3CC(CC(C3)C1)C2,2.54%
15,COc1ccc(CNC(=O)COC(=O)C2=Cc3ccccc3OC2)cc1,7.22%
16,COc1cc2c(cc1OC)C1C(=O)c3cc(OS(C)(=O)=O)c(OC)cc3C1N(C)C2=O (configuration not stated),-1.27%
